Assay outcomes from PubChem BioAssay.
The list is not random: actives were taken first. Their share in the collection is about 3%.
Nrf2 activator = activators of Nrf2 (ARE) signaling; AREc32 ARE-luciferase reporter (MCF7-derived line), luminescence, 24 h; Potency, µM (highest dose often 46.1 µM), for the others: at the top dose activation, hits mostly activators; hit rate 0.31% among 410,000; AID 624171; also: potency is read from the fitted curve at half-maximal effect; % of control where 0% means no effect; nearly all actives have a fitted effect of over 65% in size
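Cells of the AREc32 ARE-luciferase line are plated in OPTI-MEM containing 5% FBS and left overnight at 37 deg C. Compounds are pinned in, incubation continues 24 hr, and firefly luciferase signal is then measured.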
Glioma ERSR ind = induces the endoplasmic reticulum stress response in human glioma cells. hit rate 0.02% among 420,000. AID 602332. Potency, µM, inactives show top-dose activation, actives largely listed as activators. U87-MG GRP78 promoter luciferase reporter, 16 h; also: potency is read from the fitted curve at half-maximal effect; series mostly up to about 76 µM; % of control where 0% means no effect; nearly all actives have a fitted effect of over 35% in size
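Stably transfected U87-MG human glioma cells carrying a GRP78-based luminescent sensor were seeded at 1000 cells/well, pin-dosed with compounds and incubated 16 h. Luciferase reagent was then added, and end-point luminescence was read after 10 min at room temperature.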
D3 antag = blocks the human D3 dopamine receptor. hit rate 2.5% among 360,000. max response, negative = inhibition, %. D3R cells, DiscoveRx beta-arrestin luminescence, antagonist mode; hits give low values. AID 652054; in the data active = max response below about -50%; inconclusive = no clear call, values can overlap the other calls; also: % is scaled to controls: 0 for no effect and ±100 for the full control effect
Target sequence (P35462 whole entry, looked up): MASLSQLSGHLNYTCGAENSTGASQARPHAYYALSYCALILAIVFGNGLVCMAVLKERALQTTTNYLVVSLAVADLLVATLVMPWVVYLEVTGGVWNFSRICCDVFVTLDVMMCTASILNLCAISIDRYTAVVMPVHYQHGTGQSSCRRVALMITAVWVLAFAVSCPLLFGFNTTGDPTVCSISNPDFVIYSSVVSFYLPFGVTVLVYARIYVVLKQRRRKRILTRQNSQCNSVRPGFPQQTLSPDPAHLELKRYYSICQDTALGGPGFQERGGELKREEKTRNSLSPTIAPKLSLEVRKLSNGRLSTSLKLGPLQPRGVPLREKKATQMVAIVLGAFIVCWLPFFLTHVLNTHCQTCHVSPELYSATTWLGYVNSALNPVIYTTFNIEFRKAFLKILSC
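Cells plated overnight at 1500 cells/well, then exposed to library compounds with dopamine controls for 90 minutes at 37 degrees C. DiscoveRx reagent added for 30–60 minutes at room temperature; luminescence read, quantitative HTS format.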
D3 ag = agonists of human D3 dopamine receptor; P35462; D3R DiscoveRx beta-arrestin cells, luminescence, 90 min; max activation, %; hit rate 0.58% among 410,000; in the data active = max activation above about 30%; also: 0% is about no effect
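Cells at 1500/well, incubated overnight, then treated with pinned compounds (dopamine as control) for 90 min at 37 degrees C. DiscoveRx reagent added for 30 - 60 minutes at room temperature; luminescence read.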
The depositor's hits bear a star; ? = inconclusive; / = not tested or not shown; [ ] = dose if it differs, or a comment. Unless noted, calls follow the shape of the dose curve; as a rule, active = well fitted curve in the direction sought with a large enough effect; inconclusive = small, poorly fitted or top-dose-only effect, or another doubt; inactive = no such curve, though single readings can be large; an effect the other way counts as inactive or inconclusive.

SMILES	Nrf2 activator	Glioma ERSR ind	D3 antag	D3 ag
COc1cc(C#Cc2c(C=O)n(C)c3ccccc23)cc(OC)c1	0%	-2%	81	50*
NCCC(=O)N1c2ccccc2Sc2ccc(Cl)cc21	5%	0%	-10	-6
N#C/C(=C\c1ccc(-c2cc(Cl)ccc2Cl)o1)C(=O)Nc1cccc2ncccc12	/	-13%	/	/
COc1ccc(OC)c(C(=O)N(Cc2cc3cccc(C)c3nc2N2CCC(O)CC2)C2CC2)c1	/	-3%	/	/
CCC(C(=O)NCc1ccccc1)n1ncn2c(cc3occc32)c1=O (configuration not stated)	-1%	-2%	/	6
CN(C)CCCOc1ccc(C(C)(C)c2ccccc2)cc1	3%	-6%	-68*	-8
Cc1ccc2[nH]c(=O)c(N3CCOCC3)c(-c3ccccc3)c2c1	0%	-3%	30	33*
Cc1ccc(S(=O)(=O)Nc2cccc3ncccc23)cc1	-1%	-5%	-18	-2
Clc1ccc(Br)cc1-c1nc(-c2ccncc2)no1	4µM*	6%	13	1
O=C(NN=C1CCCC1)c1[nH]c2ccc(Br)cc2c1-c1ccccc1	0%	-5%	?	-3
COc1ccccc1Cc1c(-c2cccc(Cl)c2)nc2ccc(Br)cn12	13%	4%	-83*	-21
Cc1ccc(Cn2c(CCNc3nc(-c4ccc(C)cc4)cs3)nc3cc(C(=O)NCCCO)ccc32)cc1	0%	-5%	6	31*
O=S(=O)(c1cccs1)N1CCN(CCOc2ccc(Cl)cc2)CC1	-1%	-2%	1	19
COc1cccc(OCc2cc(C(=O)N3CCN(c4ccccc4OC)CC3)no2)c1	8%	0%	-63*	-19
O=C(C[n+]1ccccc1)c1ccc(I)cc1	/	-1%	/	/
c1cncc(-c2nc(N3CCCCCC3)c3ccccc3n2)c1	-1%	-1%	-1	0
COc1ccccc1N1CCN(C2CCCN(C(=O)c3ccccn3)C2)CC1 (configuration not stated)	0%	15%	-6	-10
COc1ccc(N/C(=N\c2nc(C)cc(C)n2)NC(=O)C(C)C)cc1OC	-1%	-3%	-65*	-1
Cc1cccc(CS(=O)(=O)c2ncc(Cl)c(C(=O)NCc3ccc4c(c3)OCO4)n2)c1	-3%	-15%	-97*	-1
COc1ccc(-c2cc(=O)oc3cc(OCc4nn[nH]n4)ccc23)cc1	0%	-2%	-53*	-5
NNc1nc(N)c2c(n1)-c1ccccc1CC21CCCC1	-1%	-5%	-52*	-22
COc1ccc(-c2nnc3ccc(SCC(=O)N4CCOCC4)nn23)cc1	0%	1%	-10	0
COc1ccc(C2=NS(=O)(=O)N(C)C(C(=O)Nc3ccc4c(c3)OCO4)=C2)cc1	5%	2%	-103*	-10
Cc1cnc(SCc2ccccn2)nc1C1CCCN(C(=O)c2scc3c2CCCC3)C1 (configuration not stated)	/	-8%	/	/
CNC(=O)COC(=O)/C=C/c1ccco1	24%	1%	-8	0
SMILES	Nrf2 activator	Glioma ERSR ind	D3 antag	D3 ag
O=C(OC1CCN(c2ncc(C(F)(F)F)cc2Cl)CC1)c1ccc(Cl)cc1	-1%	-4%	1	-1
COc1ccc(OC)c(NC(=O)C2CCN(c3cc(-c4ccccc4)nc4ncnn34)CC2)c1	0%	-3%	30	5
CN(C)c1nc(NC2CCC(NC(=O)c3ccc(F)c(F)c3)CC2)nc2ccccc12 (configuration not stated)	/	5%	/	/
O=C(Cn1c(C(=O)NCC2CCCO2)cc2sccc21)c1ccccc1 (configuration not stated)	0%	-4%	12	8
Cc1oc(-c2ccc(F)cc2F)nc1CN1CCN(C(=O)c2ccco2)CC1	-1%	0%	-23	-1
CN1CCCN(Cc2ccccc2C(F)(F)F)CC1	0%	-2%	-84*	-6
Cc1occc1C(=O)NNC(=S)Nc1cccc([N+](=O)[O-])c1	2%	3%	-109*	-7
COC(=O)c1ccc(NC(=O)CN2CCN(c3ccccc3C)CC2)cc1	0%	2%	-77*	-2
CN(c1ccccc1C(=O)Nc1cccc(Cl)c1Cl)S(C)(=O)=O	-1%	-4%	-57*	-11
C=C1C(=O)OC2C=C(CO)C3OC3C3OC3(C)CC(OC(=O)/C(=C/C)COC(C)=O)C12 (configuration not stated)	?	-14%	-81*	-15
CSc1nc(-c2ccccc2)nc(N2CCN(C)CC2)c1C(C)=O	5%	0%	-55*	-23
COc1ccc(OCC(O)CN2CCCC2)cc1 (configuration not stated)	-1%	7%	-8	8
Nc1nc(-c2nonc2N)no1	0%	-2%	0	4
CC[C@H](NC(C)C)[C@H](O)c1ccc(O)c2[nH]c(=O)ccc12	/	-5%	/	45*
CCOC(=O)COc1ccc(S(=O)(=O)c2ccc(OCC(=O)OCC)cc2)cc1	0%	0%	-22	-3
Cc1ccc(C(=O)N/N=C/c2ccc(-c3ccc(Br)cc3[N+](=O)[O-])o2)o1	7.9µM*	2%	?	-7
Cc1cccn2c(=O)cc(CSc3nnc(NC(=O)c4ccc(F)cc4)s3)nc12	-1%	-5%	/	-6
O=c1c(Cl)c(Cl)cnn1Cc1nnc(-c2ccccc2Br)o1	?	-13%	-81*	-16
CN1CCC(N2CCN(C3CN(Cc4cn(Cc5cccc(C(F)(F)F)c5)nn4)S(=O)(=O)C3)CC2)CC1 (configuration not stated)	-1%	/	-29	-4
COC(=O)c1[nH]c2cc(OC)ccc2c1NC(=O)CCN1CCN(c2ccccc2)CC1	1%	-2%	-76*	-3
CC(C)C[C@H](NC(=O)[C@@H](N)Cc1ccccc1)C(=O)N[C@@H](Cc1ccccc1)C(=O)N[C@@H](CCC(N)=O)C(=O)N1CCC[C@H]1C(=O)N[C@@H](CCC(N)=O)C(=O)N[C@@H](CCCN=C(N)N)C(=O)N[C@@H](Cc1ccccc1)C(N)=O	/	-5%	/	/
Cc1ccccc1N1CCN(Cc2cc3c(cc2[N+](=O)[O-])OCO3)CC1	0%	2%	-8	-17
CN(Cc1ccccc1)C(=O)c1cccc(NC(=O)Cc2ccc(NC(=O)C3CCN(C(=O)CCc4ccccc4)CC3)cc2)c1	4%	-5%	44	78*
COc1nnc(-c2ccc(N3CCOCC3)c(NC(C)=O)c2)c2ccccc12	-1%	-3%	-52*	-8
CN1CCc2c(sc(/N=C/c3cc(C(C)(C)C)ccc3O)c2C#N)C1	0%	-4%	-54*	11
SMILES	Nrf2 activator	Glioma ERSR ind	D3 antag	D3 ag
COc1ccccc1N1CCN(CCN2C(=O)CC(=C3c4ccccc4-c4ccccc43)C2=O)CC1	4%	-3%	-76*	-7
CCOc1ccc(/C=C/C(=O)N(CC)CC(=O)Nc2ccc3c(c2)OCCO3)cc1OCC	0%	2%	-57*	-18
CCC(C)C(N)C(=O)NC(CC(N)=O)C(=O)NC(CC(C)C)C(=O)NC(CCCCN)C(=O)NC(C)C(=O)NC(CC(C)C)C(=O)NC(C)C(=O)NC(C)C(=O)NC(CC(C)C)C(=O)NC(C)C(=O)NC(CCCCN)C(=O)NC(CCCCN)C(=O)NC(C(=O)NC(CC(C)C)C(N)=O)C(C)CC (configuration not stated)	/	-10%	/	/
COc1cccc(C(=O)NCC2Cc3c(F)ccc(-c4ncccn4)c3O2)c1OC (configuration not stated)	/	-2%	/	/
Cc1ccc(S/C=C\C(=O)c2ccccc2)cc1	?	0%	-53*	-28
O=C1CCc2cc(-c3csc(-c4ccc(O)cc4)n3)ccc2N1	/	1%	/	/
